Experimental data from article PMC9911399, “Two distinct binding modes provide the RNA-binding protein RbFox with extraordinary sequence specificity”.
Substitutions are numbered along the chain they refer to; changes in the protein carry UniProt numbers. Whole data set: some 16,000 sequences, median “ka relative to ugcaugu” near 0.096, cut for the highest 2% near 0.35. The sample as a whole holds a higher share of the highest values than the screen did.

T1: RBFOX1 RRM RbFoxmut (Fox-RRM*) (Homo sapiens, UniProt Q9NWB1 109-208, R118D;E147R;N151S;E152T)
T1 sequence: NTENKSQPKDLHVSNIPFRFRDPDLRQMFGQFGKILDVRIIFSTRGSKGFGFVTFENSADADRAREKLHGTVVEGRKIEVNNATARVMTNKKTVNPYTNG

B1: GGUCGGG (DNA:RNA)
RNA: GGGAGACCGGAAUUCAGAUUGUCCGGUCGGGUUAAAUCCCGUCGUAGCCACCA
DNA 1: CAATCTGAATTCCGGTCTCCC
DNA 2: TGGTGGCTACGACGGGATT
B2: GGGACGG (DNA:RNA)
RNA: B1 RNA with U27G, C28A, G29C
DNA 1: CAATCTGAATTCCGGTCTCCC
DNA 2: TGGTGGCTACGACGGGATT
B3: GGUUUGG (DNA:RNA)
RNA: B1 RNA with C28U, G29U
DNA 1: CAATCTGAATTCCGGTCTCCC
DNA 2: TGGTGGCTACGACGGGATT
B4: GUCCGGU (DNA:RNA)
RNA: B1 RNA with G26U, U27C, G31U
DNA 1: CAATCTGAATTCCGGTCTCCC
DNA 2: TGGTGGCTACGACGGGATT
B5: GGUUUUG (DNA:RNA)
RNA: B1 RNA with C28U, G29U, G30U
DNA 1: CAATCTGAATTCCGGTCTCCC
DNA 2: TGGTGGCTACGACGGGATT
B6: GGUUUGU (DNA:RNA)
RNA: B1 RNA with C28U, G29U, G31U
DNA 1: CAATCTGAATTCCGGTCTCCC
DNA 2: TGGTGGCTACGACGGGATT
B7: GGUUUUU (DNA:RNA)
RNA: B1 RNA with C28U, G29U, G30U, G31U
DNA 1: CAATCTGAATTCCGGTCTCCC
DNA 2: TGGTGGCTACGACGGGATT
B8: CGGUUUG (DNA:RNA)
RNA: B1 RNA with G25C, U27G, C28U, G29U, G30U
DNA 1: CAATCTGAATTCCGGTCTCCC
DNA 2: TGGTGGCTACGACGGGATT
B9: UACCCGA (DNA:RNA)
RNA: B1 RNA with G25U, G26A, U27C, G29C, G31A
DNA 1: CAATCTGAATTCCGGTCTCCC
DNA 2: TGGTGGCTACGACGGGATT
B10: GGUCCCA (DNA:RNA)
RNA: B1 RNA with G29C, G30C, G31A
DNA 1: CAATCTGAATTCCGGTCTCCC
DNA 2: TGGTGGCTACGACGGGATT
B11: GGAGCAG (DNA:RNA)
RNA: B1 RNA with U27A, C28G, G29C, G30A
DNA 1: CAATCTGAATTCCGGTCTCCC
DNA 2: TGGTGGCTACGACGGGATT
B12: GAAUUGC (DNA:RNA)
RNA: B1 RNA with G26A, U27A, C28U, G29U, G31C
DNA 1: CAATCTGAATTCCGGTCTCCC
DNA 2: TGGTGGCTACGACGGGATT
B13: CGAAUGC (DNA:RNA)
RNA: B1 RNA with G25C, U27A, C28A, G29U, G31C
DNA 1: CAATCTGAATTCCGGTCTCCC
DNA 2: TGGTGGCTACGACGGGATT
B14: GAAUGCU (DNA:RNA)
RNA: B1 RNA with G26A, U27A, C28U, G30C, G31U
DNA 1: CAATCTGAATTCCGGTCTCCC
DNA 2: TGGTGGCTACGACGGGATT
B15: GCAAUGC (DNA:RNA)
RNA: B1 RNA with G26C, U27A, C28A, G29U, G31C
DNA 1: CAATCTGAATTCCGGTCTCCC
DNA 2: TGGTGGCTACGACGGGATT
B16: UGAAUGC (DNA:RNA)
RNA: B1 RNA with G25U, U27A, C28A, G29U, G31C
DNA 1: CAATCTGAATTCCGGTCTCCC
DNA 2: TGGTGGCTACGACGGGATT
B17: GAAAUGC (DNA:RNA)
RNA: B1 RNA with G26A, U27A, C28A, G29U, G31C
DNA 1: CAATCTGAATTCCGGTCTCCC
DNA 2: TGGTGGCTACGACGGGATT
B18: GAUGCUU (DNA:RNA)
RNA: B1 RNA with G26A, C28G, G29C, G30U, G31U
DNA 1: CAATCTGAATTCCGGTCTCCC
DNA 2: TGGTGGCTACGACGGGATT
B19: UAAAUGC (DNA:RNA)
RNA: B1 RNA with G25U, G26A, U27A, C28A, G29U, G31C
DNA 1: CAATCTGAATTCCGGTCTCCC
DNA 2: TGGTGGCTACGACGGGATT
B20: GAUUGCU (DNA:RNA)
RNA: B1 RNA with G26A, C28U, G30C, G31U
DNA 1: CAATCTGAATTCCGGTCTCCC
DNA 2: TGGTGGCTACGACGGGATT
B21: UUAAUGC (DNA:RNA)
RNA: B1 RNA with G25U, G26U, U27A, C28A, G29U, G31C
DNA 1: CAATCTGAATTCCGGTCTCCC
DNA 2: TGGTGGCTACGACGGGATT
B22: GGAAUGC (DNA:RNA)
RNA: B1 RNA with U27A, C28A, G29U, G31C
DNA 1: CAATCTGAATTCCGGTCTCCC
DNA 2: TGGTGGCTACGACGGGATT
B23: GUAAUGC (DNA:RNA)
RNA: B1 RNA with G26U, U27A, C28A, G29U, G31C
DNA 1: CAATCTGAATTCCGGTCTCCC
DNA 2: TGGTGGCTACGACGGGATT
B24: AUGCCGC (DNA:RNA)
RNA: B1 RNA with G25A, G26U, U27G, G29C, G31C
DNA 1: CAATCTGAATTCCGGTCTCCC
DNA 2: TGGTGGCTACGACGGGATT
B25: ACACGGC (DNA:RNA)
RNA: B1 RNA with G25A, G26C, U27A, G31C
DNA 1: CAATCTGAATTCCGGTCTCCC
DNA 2: TGGTGGCTACGACGGGATT
B26: UUUUCCC (DNA:RNA)
RNA: B1 RNA with G25U, G26U, C28U, G29C, G30C, G31C
DNA 1: CAATCTGAATTCCGGTCTCCC
DNA 2: TGGTGGCTACGACGGGATT
B27: GGGACUG (DNA:RNA)
RNA: B1 RNA with U27G, C28A, G29C, G30U
DNA 1: CAATCTGAATTCCGGTCTCCC
DNA 2: TGGTGGCTACGACGGGATT
B28: UCCAGUU (DNA:RNA)
RNA: B1 RNA with G25U, G26C, U27C, C28A, G30U, G31U
DNA 1: CAATCTGAATTCCGGTCTCCC
DNA 2: TGGTGGCTACGACGGGATT
B29: CGAUCAG (DNA:RNA)
RNA: B1 RNA with G25C, U27A, C28U, G29C, G30A
DNA 1: CAATCTGAATTCCGGTCTCCC
DNA 2: TGGTGGCTACGACGGGATT
B30: AUUGUAA (DNA:RNA)
RNA: B1 RNA with G25A, G26U, C28G, G29U, G30A, G31A
DNA 1: CAATCTGAATTCCGGTCTCCC
DNA 2: TGGTGGCTACGACGGGATT
B31: UUUGUUC (DNA:RNA)
RNA: B1 RNA with G25U, G26U, C28G, G29U, G30U, G31C
DNA 1: CAATCTGAATTCCGGTCTCCC
DNA 2: TGGTGGCTACGACGGGATT

target: T1, RBFOX1 RRM RbFoxmut (Fox-RRM*); test: EMSA; HiTS-Eq, 1 nM pool, 10 min; buffer printed only for the single-RNA assays: 10 mM Tris pH 7.5, 150 mM NaCl, 3.4 mM EDTA, 0.001% NP-40, 30 C; conditions: tags: His6 N-terminal (pET28a); label: 5' 32P
Summary of the method: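 Purified wild-type or mutant RbFox RRM at increasing concentrations was equilibrated with 1 nM of 5′-radiolabelled RNA carrying 7 randomized nucleotides for 10 min in 50 µL. Unbound RNA was separated by 8% native PAGE and sequenced. Relative association constants came from read-count changes of each RNA species compared with the control reaction, normalised to the cognate motif.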

Binder	binding signal
B1	0.0602 KA relative to UGCAUGU
B2	0.0996 KA relative to UGCAUGU
B3	0.277 KA relative to UGCAUGU
B4	0.132 KA relative to UGCAUGU
B5	0.191 KA relative to UGCAUGU
B6	0.366 KA relative to UGCAUGU
B7	0.056 KA relative to UGCAUGU
B8	0.633 KA relative to UGCAUGU
B9	0.066 KA relative to UGCAUGU
B10	0.0504 KA relative to UGCAUGU
B11	0.0829 KA relative to UGCAUGU
B12	0.119 KA relative to UGCAUGU
B13	0.856 KA relative to UGCAUGU
B14	0.634 KA relative to UGCAUGU
B15	0.0545 KA relative to UGCAUGU
B16	0.485 KA relative to UGCAUGU

Binder	binding signal
B17	0.072 KA relative to UGCAUGU
B18	0.0831 KA relative to UGCAUGU
B19	0.0677 KA relative to UGCAUGU
B20	0.141 KA relative to UGCAUGU
B21	0.118 KA relative to UGCAUGU
B22	0.686 KA relative to UGCAUGU
B23	0.127 KA relative to UGCAUGU
B24	0.11 KA relative to UGCAUGU
B25	0.115 KA relative to UGCAUGU
B26	0.0312 KA relative to UGCAUGU
B27	0.266 KA relative to UGCAUGU
B28	0.0717 KA relative to UGCAUGU
B29	0.0789 KA relative to UGCAUGU
B30	0.154 KA relative to UGCAUGU
B31	0.0935 KA relative to UGCAUGU
